The results in this text go back to PubChem BioAssay.

SMILES strings stand for the structures. Inconclusive results are not listed. Calls of active or inactive are those of the source.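 Rule for the calls, unless noted: active = response below a set limit, under 55% cells CD8-positive and vesicle-bound, and CD8 cells' 90th-percentile brightness under 279; inactive = the rest.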

A short description of assay [1]: rapamycin-like changes in RPL19A-GFP expression – cell-based, S. cerevisiae, multiplex flow cytometry, primary screen (AID 1862; in the data active = percent of DMSO control GFP below about 86%;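 note: lower values mimic rapamycin by blocking the RPL19A rise seen in DMSO cells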). The settings on record: S. cerevisiae RPL19A-GFP strain, flow cytometry fluorescence, 3 h; at 10 µM; stronger effect = lower value.
Assay [2] can be described thus: TOR pathway GLN3 branch reporter MEP2-GFP changes – S. cerevisiae, multiplex flow cytometry, primary screen (AID 1867;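 active = GFP response, as percent of the DMSO control, above the screen-wide mean plus 3 SD, about 139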;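 note: median GFP channel fluorescence of barcode-gated MEP2-GFP cells measured by flow cytometry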). The settings on record: S. cerevisiae MEP2-GFP strain, 3 h, at 10 µM, stronger effect = higher value, 100% means same as DMSO wells.
Assay [3] in a line: TOR pathway RTG branch CIT2 reporter changes – S. cerevisiae, GFP fusion, multiplex flow cytometry, primary screen (AID 1870;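 active = percent response above a set limit, the screen-wide mean plus 3 SD, cut at about 130% in these data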;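 note: barcoded CIT2-GFP strain pooled with four other GFP strains with rapamycin as positive control; median GFP fluorescence per well over plate mean of DMSO wells so 100% = DMSO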). The settings on record: S. cerevisiae CIT2-GFP expression, 3 h, at 10 µM, stronger effect = higher value.
Assay [4] can be described thus: TOR pathway LAP4-GFP level changes – S. cerevisiae, multiplex flow cytometry, primary screen (AID 1873;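 active = GFP signal, as percent of the solvent control, above the screen mean plus 3 SD, about 149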). Conditions: S. cerevisiae LAP4-GFP expression, 3 h, at 10 µM, stronger effect = higher value.
Assay [5] is described as follows: yeast AGP1-GFP level changes, GLN3 branch – cell-based, multiplex flow cytometry, S. cerevisiae, primary screen (AID 1887;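 active = GFP signal above the screen-wide mean plus 3 SD, that is over about 124.5% of the solvent control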;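 note: AGP1-GFP fusion strain of S. cerevisiae within a five-strain barcoded multiplex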). Conditions: 3 h, at 10 µM, stronger effect = higher value.
Assay [6] in a line: reduced mouse 2C T cell binding to pMHC/ICAM-1 vesicles – MLPCN validation set, flow cytometry, LFA-1/ICAM-1 modulator project, pilot screen (AID 2523).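 For vesicle binding response: mean PE anti-B7-1 fluorescence of CD8+ cells relative to row control; 100% = QL9-loaded vesicles with DMSO vehicle in the same plate row.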 The settings on record: 2C mouse CD8+ T cells, at 7 µM, stronger effect = lower value; double positive events: measured here: CD8+/vesicle+ event percentage.
Assay [7] has as its target Integrin beta-1 (Homo sapiens) + Integrin alpha-4 (Homo sapiens) (UniProt P13612+P05556). The experiment in a line: alpha4beta1 integrin LIBS antibody binding reduction – U937 cells, HUTS-21 mAb, flow cytometry, validation set, VLA-4 allosteric modulator project, pilot screen (AID 2674;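 active = inhibition above 50%, about 3 SD of the validation set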;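 note: antibody binding induced by the VLA-4 ligand LDV present at three times its Kd; 0% = LDV ligand with antibody and no compound and 100% = antibody without LDV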). The settings on record: HUTS-21 LIBS mAb binding, at 6.7 µM, stronger effect = higher value, binding induced by LDV ligand.

A short description of assay [8]: calorie-restriction mimetic ROS inhibitors, yeast – validation compound set, pilot screen (AID 2706;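 active = superoxide response below 65% of plate, a cut near 3 SD across the whole screen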;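 note: yeast exposed to compound for one week at 30 degrees C before staining; 100% = mean of all compound wells on the same plate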). Conditions: S. cerevisiae aging, superoxide DHE fluorescence; at 10 µM, stronger effect = lower value.
The target in assay [9] is Beta-adrenergic receptor kinase 1 (Homo sapiens) (UniProt P25098). The experiment in a line: GRK2 binders displacing RNA aptamer, biochemical, validation, human GRK2, bead flow cytometry (AID 488806;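 active = aptamer binding inhibition above 30%, about 3 SD of noise from non-fluorescent compounds; inactive = inhibition at or below 30%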). The settings on record: bead-bound GRK2, FAM-aptamer displacement, at 10 µM, stronger effect = higher value.
Chain of Beta-adrenergic receptor kinase 1 (Homo sapiens) (P25098 whole entry, looked up): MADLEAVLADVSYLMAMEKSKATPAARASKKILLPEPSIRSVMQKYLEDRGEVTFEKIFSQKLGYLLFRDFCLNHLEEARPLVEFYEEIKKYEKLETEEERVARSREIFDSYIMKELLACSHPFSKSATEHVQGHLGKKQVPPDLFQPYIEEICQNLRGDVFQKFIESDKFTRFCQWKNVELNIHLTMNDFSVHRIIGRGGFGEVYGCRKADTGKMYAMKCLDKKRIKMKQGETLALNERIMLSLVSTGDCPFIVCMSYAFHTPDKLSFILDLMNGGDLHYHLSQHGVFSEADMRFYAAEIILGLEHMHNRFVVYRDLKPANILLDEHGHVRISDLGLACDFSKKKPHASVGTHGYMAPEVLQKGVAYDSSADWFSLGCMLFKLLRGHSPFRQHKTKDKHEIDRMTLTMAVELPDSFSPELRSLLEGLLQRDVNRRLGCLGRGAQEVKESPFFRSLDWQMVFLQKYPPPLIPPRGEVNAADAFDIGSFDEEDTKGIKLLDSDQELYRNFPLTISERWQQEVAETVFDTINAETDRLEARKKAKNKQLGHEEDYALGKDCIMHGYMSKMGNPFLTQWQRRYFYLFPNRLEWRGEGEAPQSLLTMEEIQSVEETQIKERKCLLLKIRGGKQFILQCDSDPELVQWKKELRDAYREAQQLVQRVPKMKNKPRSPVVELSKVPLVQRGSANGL
In assay [10] the target is Beta-2 adrenergic receptor (Homo sapiens) (UniProt P07550). The experiment in a line: agonist-induced loss of surface beta2AR – cell-based, FAP fluorogen, flow cytometry, validation set, pilot screen (AID 504459;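 active = percent response above 42, roughly 3 SD of non-fluorescent test compounds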;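 note: agonist-driven loss of surface beta2AR via internalization measured by FAP dye flow cytometry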). The settings on record: Am2.2-beta2AR cells, at 10 µM, stronger effect = higher value.
Chain of Beta-2 adrenergic receptor (Homo sapiens) (P07550 whole entry, looked up): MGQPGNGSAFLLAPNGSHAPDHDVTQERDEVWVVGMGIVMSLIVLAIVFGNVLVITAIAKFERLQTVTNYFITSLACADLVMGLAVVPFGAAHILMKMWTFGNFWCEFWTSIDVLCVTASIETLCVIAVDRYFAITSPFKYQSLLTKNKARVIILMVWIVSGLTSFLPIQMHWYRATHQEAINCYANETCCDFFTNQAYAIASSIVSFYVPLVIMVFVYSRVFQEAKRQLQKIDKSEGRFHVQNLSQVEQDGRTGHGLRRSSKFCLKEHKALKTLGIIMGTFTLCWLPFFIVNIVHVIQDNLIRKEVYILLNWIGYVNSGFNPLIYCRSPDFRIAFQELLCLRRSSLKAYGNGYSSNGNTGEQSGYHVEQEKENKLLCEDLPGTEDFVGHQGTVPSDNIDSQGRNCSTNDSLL
The target of assay [11] is AP-2 complex subunit beta (Homo sapiens) (UniProt P63010). Put plainly: beta-arrestin/AP2 interaction blockers – biochemical, validation set, GST-AP2 beads, flow cytometry, pilot screen (AID 504541;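 active = inhibition above 54%, about 3 SD of non-fluorescent compounds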;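 note: AP2 carries R879A mutation and is captured from E. coli lysate; bead-bound FITC arrestin peptide fluorescence measuring arrestin peptide binding to AP2; 0% = DMSO wells and 100% = excess unlabeled arrestin peptide control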). Conditions: FITC arrestin peptide, at 10 µM, stronger effect = higher value, AP2 beta2 appendage fragment, R879A mutant.
Chain of AP-2 complex subunit beta (Homo sapiens) (P63010 whole entry, looked up, the tested form may be a part, one chain of several): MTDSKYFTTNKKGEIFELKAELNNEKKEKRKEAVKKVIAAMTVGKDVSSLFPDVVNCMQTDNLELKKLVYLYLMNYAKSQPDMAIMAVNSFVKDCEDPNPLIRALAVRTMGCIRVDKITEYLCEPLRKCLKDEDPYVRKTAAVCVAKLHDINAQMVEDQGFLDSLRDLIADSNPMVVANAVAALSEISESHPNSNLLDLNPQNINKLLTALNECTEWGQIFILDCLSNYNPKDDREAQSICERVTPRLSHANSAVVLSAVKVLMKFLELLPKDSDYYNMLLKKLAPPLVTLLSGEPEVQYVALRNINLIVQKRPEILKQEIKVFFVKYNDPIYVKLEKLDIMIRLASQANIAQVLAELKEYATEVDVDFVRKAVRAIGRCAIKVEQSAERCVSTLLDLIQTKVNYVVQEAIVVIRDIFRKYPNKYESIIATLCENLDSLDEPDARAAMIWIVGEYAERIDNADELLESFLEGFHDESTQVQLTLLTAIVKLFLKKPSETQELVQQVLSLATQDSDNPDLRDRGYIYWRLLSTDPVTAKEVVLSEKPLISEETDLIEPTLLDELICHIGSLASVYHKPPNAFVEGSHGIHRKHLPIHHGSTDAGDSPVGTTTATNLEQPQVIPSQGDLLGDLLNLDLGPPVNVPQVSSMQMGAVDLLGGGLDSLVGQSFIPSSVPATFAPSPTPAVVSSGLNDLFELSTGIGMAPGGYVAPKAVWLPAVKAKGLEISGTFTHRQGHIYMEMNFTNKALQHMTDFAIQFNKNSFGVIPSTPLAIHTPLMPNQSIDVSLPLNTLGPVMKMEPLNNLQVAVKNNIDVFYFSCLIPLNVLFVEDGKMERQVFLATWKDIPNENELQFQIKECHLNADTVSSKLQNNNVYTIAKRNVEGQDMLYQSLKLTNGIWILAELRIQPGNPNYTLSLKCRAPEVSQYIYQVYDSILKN
Assay [12] is described as follows: cytosolic pH regulators acting via V-ATPase – S. cerevisiae, pHLuorin, HTS validation (AID 504600; in the data active = response above about 15%;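 note: plate controls were DMSO for no effect and reference compound for full effect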). Conditions: V-ATPase proton transport, at 10 µM, stronger effect = higher value.
For assay [13], the system named is anti-desmoglein-3 scFv antibody binding to human DSG3. The experiment in a line: blockers of pathogenic pemphigus antibody–desmoglein-3 binding – biochemical, validation compound set, bead-based, flow cytometry, pilot screen (AID 588368;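 active = binding below the plate cutoff, the plate median minus 3 SD, with a reading above zero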;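 note: signal is the median channel fluorescence of bead-bound GFP antibody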). Conditions: Protein G beads, DSG3-Fc, scFv-GFP binding, at 10 µM, stronger effect = lower value.
The target of assay [14] is ATP-binding cassette sub-family B member 6 (Homo sapiens) (UniProt Q9NP58). The experiment in a line: blockers of ABCB6-driven porphyrin uptake – K562-ABCB6 cells, flow cytometry, validation set, pilot screen (AID 588550;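 active = inhibition above the screen-wide mean plus 3 SD, about 51%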;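 note: 0% = DMSO wells and 100% = benzethonium chloride 70 µM positive control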). Conditions: K562-ABCB6 porphyrin accumulation, 1 h, at 10 µM, stronger effect = higher value.
Chain of ATP-binding cassette sub-family B member 6 (Homo sapiens) (Q9NP58 whole entry, looked up): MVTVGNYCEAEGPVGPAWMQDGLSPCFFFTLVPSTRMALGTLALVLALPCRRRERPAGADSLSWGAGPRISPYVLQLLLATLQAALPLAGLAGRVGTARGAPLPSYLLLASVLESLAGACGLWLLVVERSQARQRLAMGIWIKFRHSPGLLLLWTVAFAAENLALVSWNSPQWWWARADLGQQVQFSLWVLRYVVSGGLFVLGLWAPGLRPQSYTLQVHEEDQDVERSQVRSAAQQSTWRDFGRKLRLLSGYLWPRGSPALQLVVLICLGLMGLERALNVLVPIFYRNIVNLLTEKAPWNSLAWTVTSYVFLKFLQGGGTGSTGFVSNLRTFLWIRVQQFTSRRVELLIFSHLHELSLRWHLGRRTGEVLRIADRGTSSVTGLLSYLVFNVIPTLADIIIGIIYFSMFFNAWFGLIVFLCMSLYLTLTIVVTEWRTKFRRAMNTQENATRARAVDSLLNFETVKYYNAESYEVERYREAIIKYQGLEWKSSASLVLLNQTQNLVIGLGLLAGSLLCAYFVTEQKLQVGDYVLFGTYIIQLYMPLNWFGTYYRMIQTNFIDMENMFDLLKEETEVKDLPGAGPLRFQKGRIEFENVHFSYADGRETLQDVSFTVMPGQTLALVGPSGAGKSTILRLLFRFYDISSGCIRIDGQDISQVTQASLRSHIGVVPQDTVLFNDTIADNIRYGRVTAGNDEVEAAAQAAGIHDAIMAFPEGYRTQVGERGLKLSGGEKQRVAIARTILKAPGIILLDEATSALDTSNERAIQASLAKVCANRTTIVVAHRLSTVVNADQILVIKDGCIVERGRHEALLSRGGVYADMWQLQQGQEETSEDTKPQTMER
The nature of assay [15]: AML differentiation inducers, ER-HoxA9 marrow cells – cell-based, GFP/MAC1 double positive, flow cytometry, validation set, primary screen (AID 588685;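 active = differentiation response of at least 50%, scaled between solvent and reference control, from cells with both markers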;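 note: compound exposure lasts four days before antibody staining and flow analysis; 0% = DMSO wells and 100% = 5 µM fulvestrant positive control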). Conditions: stronger effect = higher value, normalized: vehicle 0, fulvestrant 100.
Assay [16] is described as follows: Nile Red efflux blockade in pump-expressing yeast – validation compound set, multiplex, phenotypic, pilot screen (AID 588506;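 active = efflux inhibition above 0.42, the validation set average plus 4 SD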;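 note: Nile Red retained in cells so higher fluorescence means more efflux inhibition; 0 = negative control wells and 1 = enniatin B 25 µM full block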). The settings on record: S. cerevisiae pump-expressing triplex, Nile Red efflux flow cytometry; at 10 µM; stronger effect = higher value; the pumps come from Candida albicans.

Chain of Integrin beta-1 (Homo sapiens) + Integrin alpha-4 (Homo sapiens) (P05556 whole entry, looked up): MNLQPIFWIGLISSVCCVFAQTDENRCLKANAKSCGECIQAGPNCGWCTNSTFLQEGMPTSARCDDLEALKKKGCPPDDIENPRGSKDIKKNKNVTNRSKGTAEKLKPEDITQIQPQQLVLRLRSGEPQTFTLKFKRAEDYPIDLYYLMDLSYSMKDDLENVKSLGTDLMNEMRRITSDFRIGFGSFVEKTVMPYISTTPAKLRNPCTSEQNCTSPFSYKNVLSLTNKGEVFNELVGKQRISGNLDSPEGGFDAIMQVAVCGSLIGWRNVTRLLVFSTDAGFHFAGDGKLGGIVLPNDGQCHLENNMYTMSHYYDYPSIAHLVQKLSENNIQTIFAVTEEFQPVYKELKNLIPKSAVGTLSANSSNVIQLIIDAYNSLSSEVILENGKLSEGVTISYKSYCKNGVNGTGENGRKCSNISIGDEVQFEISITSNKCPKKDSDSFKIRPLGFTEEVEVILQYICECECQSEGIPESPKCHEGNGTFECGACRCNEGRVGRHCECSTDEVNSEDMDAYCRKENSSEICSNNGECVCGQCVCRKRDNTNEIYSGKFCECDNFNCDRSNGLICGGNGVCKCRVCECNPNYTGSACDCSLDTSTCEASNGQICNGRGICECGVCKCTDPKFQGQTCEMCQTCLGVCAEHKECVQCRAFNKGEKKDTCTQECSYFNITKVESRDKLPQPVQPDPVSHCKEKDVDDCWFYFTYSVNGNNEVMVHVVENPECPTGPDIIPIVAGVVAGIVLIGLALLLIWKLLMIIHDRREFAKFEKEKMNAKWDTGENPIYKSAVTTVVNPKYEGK
Chain of Integrin beta-1 (Homo sapiens) + Integrin alpha-4 (Homo sapiens) (P13612 whole entry, looked up): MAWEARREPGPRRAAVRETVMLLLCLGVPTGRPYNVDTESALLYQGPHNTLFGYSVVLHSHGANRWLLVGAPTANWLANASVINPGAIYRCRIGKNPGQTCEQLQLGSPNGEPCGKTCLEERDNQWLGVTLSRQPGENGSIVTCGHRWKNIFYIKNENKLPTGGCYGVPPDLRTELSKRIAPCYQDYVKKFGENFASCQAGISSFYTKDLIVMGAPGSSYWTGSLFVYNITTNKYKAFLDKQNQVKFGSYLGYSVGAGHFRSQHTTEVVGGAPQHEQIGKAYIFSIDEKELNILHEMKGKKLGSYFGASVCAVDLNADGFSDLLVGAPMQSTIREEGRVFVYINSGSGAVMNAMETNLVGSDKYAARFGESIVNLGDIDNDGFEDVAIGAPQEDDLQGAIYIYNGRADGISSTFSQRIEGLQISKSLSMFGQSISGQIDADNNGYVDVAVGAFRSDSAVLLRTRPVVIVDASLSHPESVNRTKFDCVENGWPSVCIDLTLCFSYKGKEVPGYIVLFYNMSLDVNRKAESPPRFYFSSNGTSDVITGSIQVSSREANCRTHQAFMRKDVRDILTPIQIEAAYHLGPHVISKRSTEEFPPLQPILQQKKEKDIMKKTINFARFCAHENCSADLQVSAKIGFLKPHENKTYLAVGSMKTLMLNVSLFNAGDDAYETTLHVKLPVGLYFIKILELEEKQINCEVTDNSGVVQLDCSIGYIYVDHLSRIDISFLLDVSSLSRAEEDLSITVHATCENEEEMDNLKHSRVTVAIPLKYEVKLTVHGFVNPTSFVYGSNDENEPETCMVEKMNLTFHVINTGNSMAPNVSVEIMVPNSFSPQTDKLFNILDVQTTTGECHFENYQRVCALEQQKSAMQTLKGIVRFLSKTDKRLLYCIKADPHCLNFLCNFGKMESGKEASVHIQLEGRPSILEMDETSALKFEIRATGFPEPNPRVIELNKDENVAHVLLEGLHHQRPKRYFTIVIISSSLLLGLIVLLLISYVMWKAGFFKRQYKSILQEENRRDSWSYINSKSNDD

As to `COc1ccc2c(c1)CC[C@@H]1[C@@H]2CC[C@]2(C)C(=O)CC[C@@H]12`, the percent of DMSO control GFP in assay [1] is 102% (inactive). The GFP response vs DMSO was 102% (inactive) in [2] and 133% (inactive) in assay [4]. Also, the percent response of DMSO control in [3] was 98.6% (inactive). The GFP response, % of DMSO in assay [5] is 104% (inactive). The double positive events in assay [6] was 58.2%. Also, the vesicle binding response in assay [6] was 122% (inactive). Moreover, the inhibition was -7.79% (inactive) in assay [7], -2.71% (inactive) in [11] and 3% (inactive) in assay [14]. For the same molecule, in assay [8], the superoxide response (% of plate) is 98.6% (inactive). Further, the aptamer binding inhibition in [9] is -1% (inactive). Further, the response in assay [10] is -15.3% (inactive); in assay [12], 109% (active). In addition, in assay [13], the binding (% of control) was 102% (inactive). Besides, the differentiation response in assay [15] was -0.18% (inactive).

Turning to `COc1ccc(C(=O)/C=C/c2ccc(OC(=O)c3cc(OC)c(OC)c(OC)c3)cc2)cc1`, the percent of DMSO control GFP in assay [1] was 100% (inactive). For the same molecule, the GFP response vs DMSO in assay [2] is 102% (inactive); in assay [4], 114% (inactive). In addition, the percent response of DMSO control in [3] was 87.3% (inactive). Further, in [5], the GFP response, % of DMSO was 105% (inactive). The molecule also registered a double positive events in assay [6] of 60.7%. The vesicle binding response in assay [6] was 179% (inactive). Besides, the figures for the inhibition in assay [7] and in assay [14] were -7.93% (inactive) and 0% (inactive), respectively. Moreover, in assay [8], the superoxide response (% of plate) is 96.7% (inactive). In addition, the aptamer binding inhibition in assay [9] is -2% (inactive). Besides, the response was -6.42% (inactive) in assay [10] and -3.29% (inactive) in assay [12]. Also, the binding (% of control) in [13] is 97.4% (inactive). Besides, in assay [16], the efflux inhibition (fraction of control) is 0.42 (inactive). Moreover, the differentiation response in assay [15] was 20.6% (inactive).

For `O=C(O)CCSc1nc2ccccc2s1`, the percent of DMSO control GFP in assay [1] was 104% (inactive). Further, the GFP response vs DMSO in assay [2] was 99.9% (inactive); in assay [4], 106% (inactive). In assay [3], the percent response of DMSO control was 102% (inactive). The GFP response, % of DMSO in assay [5] is 95.8% (inactive). The double positive events in assay [6] is 49.5%. For the same molecule, the vesicle binding response in assay [6] was 183% (inactive). The inhibition in [7] was -9.57% (inactive); in [11], -3.62% (inactive); in assay [14] it was 8% (inactive). In addition, in [8], the superoxide response (% of plate) was 115% (inactive). The aptamer binding inhibition in [9] was 7% (inactive). Moreover, the response in [12] is -1.68% (inactive). Also, the binding (% of control) in assay [13] is 101% (inactive). In assay [16], the efflux inhibition (fraction of control) is 0.44 (active). In assay [15], the differentiation response is 17.6% (inactive).

For `O=c1ccn([C@@H]2O[C@H](CO)[C@@H](O)[C@H]2O)c(=O)[nH]1`, the percent of DMSO control GFP in assay [1] is 102% (inactive). Besides, the GFP response vs DMSO in assay [2] is 102% (inactive); in assay [4], 98.3% (inactive). Also, the percent response of DMSO control in [3] was 93.8% (inactive). Besides, the GFP response, % of DMSO in assay [5] was 109% (inactive). The molecule also had a double positive events in [6] of 63.9%. Further, in assay [6], the vesicle binding response was 124% (inactive). Further, the values for the inhibition in assay [7], in [11] and in assay [14] were 11.7% (inactive), 10.2% (inactive) and 1% (inactive), respectively. Moreover, in [8], the superoxide response (% of plate) was 99.8% (inactive). Besides, the aptamer binding inhibition in [9] was 3% (inactive). Further, the figures for the response in [10] and in [12] were -22.4% (inactive) and 1.83% (inactive), respectively. In assay [13], the binding (% of control) was 102% (inactive). Also, the differentiation response in assay [15] is 24.6% (inactive).

Take `CC(C)C[C@H](NC(=O)NC(C)C)C(=O)O`: the percent of DMSO control GFP in assay [1] was 103% (inactive). The GFP response vs DMSO in assay [2] was 105% (inactive); in assay [4] it was 95.9% (inactive). Further, in assay [3], the percent response of DMSO control was 95.5% (inactive). In addition, the GFP response, % of DMSO in [5] was 99.8% (inactive). Further, the double positive events in [6] was 60.1%. In addition, the vesicle binding response in assay [6] was 136% (inactive). In addition, the inhibition in assay [7] is 9.63% (inactive); in assay [11] it was -6.27% (inactive); in assay [14], 0% (inactive). Besides, in assay [8], the superoxide response (% of plate) is 111% (inactive). Also, in assay [9], the aptamer binding inhibition was -1% (inactive). Moreover, the values for the response in assay [10] and in assay [12] were 2.78% (inactive) and -3.73% (inactive), respectively. In assay [13], the binding (% of control) is 96.8% (inactive). The efflux inhibition (fraction of control) in assay [16] was -0.12 (inactive). The differentiation response in [15] was -10.4% (inactive).
